The list is not random: actives were taken first. Their share in the collection is about 2.6%.
eIF4E-4G inh: inhibitors of eIF4E and eIF4G interaction in translation initiation; AID 782; TR-FRET eIF4E-eIF4GI(517-606) binding, 2 h; 0.37% of 220,000 active; inhibition, % at 21.7 µM;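 active means inhibition above about 30%, limit read from the data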;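 further: 0% = full FRET control wells and 100% = background wells lacking eIF4GI fragment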
14-3-3 Bad inh: disrupts binding of bovine 14-3-3 zeta to phospho-Bad peptide; inhibition, % at 21.7 µM; 0.71% of 220,000 active; P63103; TR-FRET 14-3-3zeta/Dy647-pBad peptide displacement, 1 h;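 active means inhibition above about 70%, limit read from the data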;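 further: 0% = full 14-3-3 plus peptide FRET controls and 100% = background without 14-3-3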
Mcl1-Bid inh: disrupts binding of human Mcl-1 to Bid peptide | Q07820 | TR-FRET Mcl-1/Bid-Dy647 peptide binding, 1536-well | inhibition, % at 21.7 µM | 0.97% of 220,000 active;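 active means compounds that cut the binding signal by more than half at the single screening dose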;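 further: His-tagged Mcl-1 with europium anti-His antibody binding Bid BH3 peptide; 0% = Mcl-1 plus peptide wells and 100% = peptide-only wells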
Mcl1 Noxa PPI: disrupts binding of human Mcl-1 to Noxa peptide; Q07820; TR-FRET Mcl-1/Noxa peptide binding, 2 h; inhibition, % at 21.7 µM; 1.5% of 220,000 active;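 active means compounds that cut the protein-peptide binding signal by more than 50% relative to plate controls in a single-dose test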;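 further: His-tagged Mcl-1 with rhodamine Noxa BH3 peptide and terbium anti-His antibody; 0% = Mcl-1 plus Noxa peptide wells and 100% = peptide-only wells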
MCL1-BIM inh: disrupts human MCL1 binding to BIM-BH3 peptide. Q07820. GST-MCL1 / FITC-Bim-BH3 fluorescence polarization. inhibition, % at 10.9 µM. 0.68% of 320,000 active. AID 2057;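 active means inhibition above the mean inhibition of all tested compounds plus 3 SD, set per campaign, cut at about 40% in these data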;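 further: 0% = DMSO wells and 100% = unlabeled Bim-BH3 peptide control; higher means more loss of mP so more displacement of Bim peptide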
Mcl-1 Bim block: inhibitors of Bim-Mcl-1 interaction, human | Q07820 | Bead-based flow cytometry, Bim peptide-Mcl-1 binding | inhibition, % at 10 µM | 0.1% of 190,000 active | AID 1009; in the data active means inhibition above about 40%;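 further: 0% = no compound tracer wells and 100% = peptide blocker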
The depositor's hits bear a star; [ ] = dose if it differs, or a comment.

For Cc1cccc(NC(=O)CSc2nnc(-c3ccco3)o2)c1C the results were eIF4E-4G inh -0.6, 14-3-3 Bad inh -9.0, Mcl1-Bid inh -14.3, Mcl1 Noxa PPI 54.2*, MCL1-BIM inh 2.4 and Mcl-1 Bim block -1.0.
Cc1nnc(Sc2cc(NCCO)c([N+](=O)[O-])c3nonc23)s1 was read as eIF4E-4G inh 0.0, 14-3-3 Bad inh -7.3, Mcl1-Bid inh -88.7, Mcl1 Noxa PPI 76.7* and Mcl-1 Bim block 5.0.
`Cc1csc(NC(=O)CCC(=O)N(CC(=O)NC2CCCC2)Cc2ccccc2)n1` gave MCL1-BIM inh -2.6.
Screening O=S(=O)(Nc1nc2ccccc2nc1NCc1ccco1)c1ccc(Cl)cc1 returned eIF4E-4G inh -0.7, 14-3-3 Bad inh 8.9, Mcl1-Bid inh 15.6, Mcl1 Noxa PPI 22.1, MCL1-BIM inh 13.4 and Mcl-1 Bim block -2.0.
Screening CCN(CC)Cc1c(C(=O)N/N=C/c2ccccn2)nnn1-c1nonc1N returned MCL1-BIM inh 1.5.
`Cc1ccc(Oc2c(C(N)=O)cc([N+](=O)[O-])cc2[N+](=O)[O-])cc1` gave eIF4E-4G inh 40.4*[fluorescence artefact?], 14-3-3 Bad inh 4.7, Mcl1-Bid inh -31.9, Mcl1 Noxa PPI 13.2, MCL1-BIM inh 0.2 and Mcl-1 Bim block -5.0.
C#CCOCCOCCOCCNc1nc(N2CCN(C(=O)Cn3cc(CCCN=C(N)N)nn3)CC2)nc(N2CCN(C(=O)[C@H]([C@@H](C)CC)n3cc(CCCN=C(N)N)nn3)CC2)n1 was read as eIF4E-4G inh 5.7, 14-3-3 Bad inh 86.1*, Mcl1-Bid inh 44.7, Mcl1 Noxa PPI 36.8 and Mcl-1 Bim block -1.0.
`COc1ccc(N2CCN(S(=O)(=O)c3cc(C)ccc3OC)CC2)cc1` gave eIF4E-4G inh 8.2, 14-3-3 Bad inh -6.3, Mcl1-Bid inh -36.2, Mcl1 Noxa PPI 32.5, MCL1-BIM inh 3.1 and Mcl-1 Bim block 1.0.
For C#CCOCCOCCOCCNc1nc(N2CCN(C(=O)Cn3cc(CCCCN)nn3)CC2)nc(N2CCN(C(=O)[C@H](C)n3cc(CCCN=C(N)N)nn3)CC2)n1 the results were eIF4E-4G inh -2.2, 14-3-3 Bad inh 80.5*, Mcl1-Bid inh 46.8, Mcl1 Noxa PPI 22.9 and Mcl-1 Bim block -2.0.
Screening O=C(O)CCc1cc(I)c(Oc2ccc(O)c(I)c2)c(I)c1 returned eIF4E-4G inh -11.1, 14-3-3 Bad inh 14.0, Mcl1-Bid inh 27.4 and Mcl1 Noxa PPI 68.7*.
For CCOc1ccc(OCCC(=O)OCC(=O)N2CCN(S(=O)(=O)c3ccc(Cl)cc3)CC2)cc1 the results were MCL1-BIM inh -7.5.
CCCCn1c(=O)nc2n(-c3ccccc3)c3ccccc3cc-2c1=O was read as eIF4E-4G inh 18.4, 14-3-3 Bad inh 18.2, Mcl1-Bid inh 63.5*, Mcl1 Noxa PPI 4.8, MCL1-BIM inh 11.0 and Mcl-1 Bim block 0.0.
Screening Cc1cccc(CC(=O)NCCS(=O)(=O)N2CCN(c3cccc(Cl)c3)CC2)c1 returned MCL1-BIM inh 0.3.
Screening CCN1C(=O)[C@H]2[C@@H](c3ccc(-c4ccccc4)cc3)N3CCC[C@@]3(C(=O)OC)[C@H]2C1=O returned MCL1-BIM inh -10.6.
For O=C(CSc1nnc(-c2ccco2)o1)c1ccccc1 the results were eIF4E-4G inh -4.0, 14-3-3 Bad inh -4.0, Mcl1-Bid inh -11.5, Mcl1 Noxa PPI 16.9, MCL1-BIM inh 4.0 and Mcl-1 Bim block 0.0.
O=C1C2C3C=CC(C3)C2C(=O)N1CCCO (configuration not stated) was read as eIF4E-4G inh -0.5, 14-3-3 Bad inh -0.8, Mcl1-Bid inh -3.1, Mcl1 Noxa PPI 2.4, MCL1-BIM inh 0.6 and Mcl-1 Bim block 0.0.
For CCC12OC(=N)C(C#N)(C1C)C(C#N)(C#N)C(c1ccccc1)O2 (configuration not stated) the results were eIF4E-4G inh 2.5, 14-3-3 Bad inh -0.6, Mcl1-Bid inh -12.8, Mcl1 Noxa PPI 18.8, MCL1-BIM inh 25.2 and Mcl-1 Bim block -1.0.
Screening CN(C(=O)c1ccc(NC(=O)Cc2cccc(NC(=O)C3CCCN(C(=O)C4CCCC4)C3)c2)cc1)C1CCCC1 (configuration not stated) returned MCL1-BIM inh -4.4.
CCc1nc2ccc(C(=O)NCCc3ccco3)cc2nc1CC was read as MCL1-BIM inh -1.5.
For O=C(NCCO)Nc1ccc2nc(-c3ccco3)c(-c3ccco3)nc2c1 the results were eIF4E-4G inh 61.7*, 14-3-3 Bad inh 79.7*, Mcl1-Bid inh 18.4, Mcl1 Noxa PPI 105.8*, MCL1-BIM inh 144.6* and Mcl-1 Bim block 15.0.
`Cc1nc(NC(C)C)c2cnn(CCc3ccccc3)c2n1` gave eIF4E-4G inh -3.7, 14-3-3 Bad inh -1.2, Mcl1-Bid inh 5.0, Mcl1 Noxa PPI 1.6, MCL1-BIM inh 0.1 and Mcl-1 Bim block -3.0.
Screening Cc1c(Cc2ccccc2)c(NCCN(C)C)n2c(nc3ccccc32)c1C#N returned eIF4E-4G inh -1.8, 14-3-3 Bad inh -4.3, Mcl1-Bid inh -19.3, Mcl1 Noxa PPI 79.5* and MCL1-BIM inh 7.4.
`CCOc1cc(C2CC(=O)N3CN(C4CCCCC4)CSC3=C2C#N)ccc1O` (configuration not stated) gave eIF4E-4G inh 1.8, 14-3-3 Bad inh 0.6, Mcl1-Bid inh -39.6, Mcl1 Noxa PPI 57.0*, MCL1-BIM inh 5.4 and Mcl-1 Bim block -4.0.
`O=C(Nc1ccccc1N1CCOCC1)C1CCN(S(=O)(=O)c2ccccc2F)CC1` gave eIF4E-4G inh 1.3, 14-3-3 Bad inh 5.1, Mcl1-Bid inh -17.0, Mcl1 Noxa PPI 20.0, MCL1-BIM inh 0.1 and Mcl-1 Bim block 0.0.
Screening COc1ccc(C)cc1S(=O)(=O)N(C)CC(=O)NCc1ccco1 returned eIF4E-4G inh -1.8, 14-3-3 Bad inh -1.3, Mcl1-Bid inh 94.4*, Mcl1 Noxa PPI 11.8, MCL1-BIM inh 8.0 and Mcl-1 Bim block 1.0.
`C=CCNC(=S)NNC(=O)c1ccc([N+](=O)[O-])cc1` gave eIF4E-4G inh -0.8, 14-3-3 Bad inh 3.1, Mcl1-Bid inh -13.3, Mcl1 Noxa PPI 67.6*, MCL1-BIM inh 16.0 and Mcl-1 Bim block 0.0.
`COc1ccc(-n2nc(C(=O)NCC(=O)NCc3cccc(F)c3)c3ccccc3c2=O)cc1Cl` gave MCL1-BIM inh 3.2.
COc1ccc(C)cc1N(CC(=O)NCCN1CCOCC1)S(=O)(=O)c1ccccc1 was read as MCL1-BIM inh -0.8.
Screening COc1ccc(CN2C(=O)Cc3c2nc(N)c2c(N)nc(N4CCOCC4)c(C#N)c32)cc1 returned eIF4E-4G inh -2.9, 14-3-3 Bad inh -2.5, Mcl1-Bid inh -106.7, Mcl1 Noxa PPI 36.4 and MCL1-BIM inh 46.8*.
`CN(Cc1ccccc1)CC(O)COc1ccc(CNCCc2ccncc2)cc1` (configuration not stated) gave eIF4E-4G inh -3.8, 14-3-3 Bad inh 86.2*, Mcl1-Bid inh 5.7, Mcl1 Noxa PPI 13.6, MCL1-BIM inh 9.3 and Mcl-1 Bim block 0.0.

Compound activity: PubChem, several laboratories
